Here are results for 8 compounds from PubChem BioAssay (Tox21).

Values joined by “and” are separate entries in the source; they are usually repeats but may differ in a detail not shown here. Equal values may be shown once. Records with an inconclusive call do not appear. Some compounds were tested as several samples or in several runs, with calls that do not always agree. Active and inactive are the calls of the source. Unless noted, calls come from the whole dose curve; as a rule, active = well fitted curve in the direction sought with a large enough effect in the repeat runs; inconclusive = weak or mixed curves; inactive = no such curve, though single readings can be large; an effect the other way counts as inactive or inconclusive.

For experiment [1], the target named is Progesterone receptor (Homo sapiens) (UniProt P06401). The experiment in a line: qHTS assay to identify small molecule agonists of the progesterone receptor (PR) signaling pathway (AID 1346784; calls by dose curve; note: nearly all actives have a fitted effect of over 30% in size). The gist of the method:
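PR-UAS-bla HEK 293T cells (beta-lactamase reporter under UAS) in 2% charcoal-stripped FBS, dosed with 23 nL compound after 6 hr, incubated 16hr at 37C. LiveBLAzer B/G FRET substrate added, fluorescence read after 2 hours.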
Background: In qHTS, concentration-response curves come from the screen itself.

Experiment [2] shares this target. The experiment in a line: qHTS assay to identify small molecule antagonists of the progesterone receptor (PR) signaling pathway (AID 1346795; active = well fitted inhibition curve with a large enough effect in the signal ratio in the repeat runs, not every such curve was filed as active; the % refers to the signal ratio). The gist of the method: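 PR-UAS-bla HEK293T cells with beta-lactamase reporter under UAS control, in 2% charcoal-stripped FBS, treated with compounds plus 1 nM promegestone (R5020, final) for 16 hr at 37C. Read-out: FRET beta-lactamase substrate fluorescence after 2 hr at room temperature.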

Experiment [3] can be described thus: qHTS assay to identify small molecule antagonists of the progesterone receptor (PR) signaling pathway - cell viability counter screen (AID 1346798). Note: series mostly up to about 92 µM; nearly all actives have a fitted effect of over 50% in size. The gist of the method:
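PR-UAS-bla HEK293T cells, 3,000/well in 2% charcoal-stripped FBS medium, dosed with compounds plus R5020 agonist and incubated 16 h at 37C. Viability then measured in the same wells by CellTiter-Glo luminescence after 30 min at RT.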

Experiment [4] can be described thus: qHTS assay to identify small molecule agonists of the progesterone receptor (PR) signaling pathway - cell viability counter screen (AID 1346799; calls by dose curve; note: nearly all actives have a fitted effect of over 45% in size). The gist of the method:
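Counter screen in the PR-UAS-bla HEK293T wells (2% charcoal-stripped FBS, 16 h compound exposure at 37 C) after the bla read. CellTiter-Glo added, 30 min at room temperature, luminescence read as cell viability.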

Experiment [5] is described as follows: qHTS assay to identify small molecule antagonists of the TGF-beta/Smad signaling pathway - cell viability counter screen (AID 1346824). Note: nearly all actives have a fitted effect of over 50% in size. The gist of the method: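 Cytotoxicity counter-screen run in the same wells as the beta-lactamase Smad reporter read: CellTiter-Glo luminescence after 30 min at room temperature. HEK 293T SBE-bla cells had 5 hr compound exposure at 37 C with TGF-beta1 (0.25 ng/mL stock).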

Experiment [6] can be described thus: qHTS assay to identify small molecule agonists of the TGF-beta/Smad signaling pathway - cell viability counter screen (AID 1346829). Note: top concentration of the series differs between compounds; nearly all actives have a fitted effect of over 45% in size. In a few lines: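 Same-well cytotoxicity: CellTiter-Glo added after the 2 hr room-temperature beta-lactamase substrate step, luminescence measured 30 min later; cells had 5 hr of compound at 37 C.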
The nature of experiment [7]: qHTS assay to identify small molecule agonists of the TGF-beta/Smad signaling pathway (AID 1346859; active = well fitted activation curve with a large enough effect in the signal ratio in the repeat runs, not every such curve was filed as active; the % refers to the signal ratio; note: series mostly up to about 77 µM). In a few lines:
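SBE-bla HEK293T cells plated overnight, then compound exposure for 5 h at 37 C. Beta-lactamase reporter read with LiveBLAzer B/G FRET substrate after 2 h at room temperature, fluorescence at 405 nm excitation, 460/530 nm emission.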

Experiment [8] has as its target Thyrotropin-releasing hormone receptor (Homo sapiens) (UniProt P34981). The experiment in a line: qHTS assay to identify small molecule antagonists of the thyrotropin-releasing hormone receptor (TRHR) signaling pathway (AID 1346877; active = well fitted inhibition curve with a large enough effect in the repeat runs, not every such curve was filed as active; note: series mostly up to about 51 µM). In a few lines:
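Antagonism is measured as suppression of the calcium response to 1 nM TRH in TRHR-HEK293 cells that have been dye-loaded for 2 h at 37 °C after overnight plating. Each compound is tested at 15 concentrations in triplicate.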

The target is the same in experiment [9]. Kind of experiment: qHTS assay to identify small molecule agonists of the thyrotropin-releasing hormone receptor (TRHR) signaling pathway (AID 1346891; calls by dose curve; note: series mostly up to about 58 µM). The gist of the method:
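HEK293 cells expressing TRHR plated 18 h at 37 C/5% CO2, calcium dye-loaded 2 h at 37 C, then compound added (agonist mode); kinetic calcium fluorescence read 3 min at 1 s intervals; 15 concentrations in triplicate.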

Experiment [10] is described as follows: Human pregnane X receptor (PXR) small molecule agonists, qHTS cell viability counter screen (AID 1346977). Note: nearly all actives have a fitted effect of over 50% in size. In a few lines:
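PXR-Luc HepG2 cells (2,000/well, 5% charcoal-stripped FBS) preincubated 5 hr, then exposed to compounds 24 hr at 37 C. Viability read in the same wells by CellTiter-Fluor fluorescence, reagent added at 23 hr, 1 hr incubation.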

The nature of experiment [11]: Caspase-3/7 induction in HepG2 cells by small molecules, qHTS assay (AID 1346978). Note: nearly all actives have a fitted effect of over 15% in size. In a few lines:
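Caspase-3/7 induction was measured by Caspase-Glo 3/7 luminescence (30 min, room temperature) after a 17 hr compound exposure of wild-type HepG2 cells seeded at 2,000 per well and pre-incubated 5 hr.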

Experiment [12] is described as follows: Caspase-3/7 induction in CHO-K1 cells by small molecules, qHTS cell viability counter screen (AID 1346979). Note: nearly all actives have a fitted effect of over 35% in size. The gist of the method: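 Wild-type CHO-K1 cells (1,500/well) treated with compound after 5 h plating; after 16 h at 37C, viability read as CellTiter-Fluor fluorescence following 1 h reagent incubation, in the same wells as the caspase read.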
Experiment [13] in a line: Caspase-3/7 induction in CHO-K1 cells by small molecules, qHTS assay (AID 1346980). Note: nearly all actives have a fitted effect of over 15% in size. The gist of the method: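 Luminescent Caspase-Glo 3/7 read (30min, room temperature) quantified apoptosis induction. Cells were wild-type CHO-K1, treated with compound for 17hr at 37 C and 5% CO2.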
Experiment [14] is described as follows: Caspase-3/7 induction in HepG2 cells by small molecules, qHTS cell viability counter screen (AID 1346981). Note: series mostly up to about 92 µM; nearly all actives have a fitted effect of over 30% in size. The gist of the method:
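Cell viability is measured as a cytotoxicity counter screen alongside the Caspase-Glo 3/7 readout in identical wells. Wild-type HepG2 cells are treated with test compounds for 16 hr at 37 C before CellTiter-Fluor addition and a 1-hr incubation.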

For experiment [15], the target named is Nuclear receptor subfamily 1 group I member 2 (Homo sapiens) (UniProt O75469). Kind of experiment: Human pregnane X receptor (PXR) small molecule agonists, qHTS assay (AID 1346982). Note: nearly all actives have a fitted effect of over 35% in size. The gist of the method:
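Cells: HepG2 stably carrying PXR-Luc. Medium held 5% charcoal-stripped FBS. Compounds in DMSO added after 5 hr plating, incubated 24 hr, then luminescence quantified with ONE-Glo.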

For experiment [16], the target named is Nuclear receptor subfamily 1 group I member 2 (Rattus norvegicus) (UniProt Q9R1A7). Kind of experiment: Rat pregnane X receptor (rPXR) activation by small molecules, qHTS assay (AID 1346983). Note: nearly all actives have a fitted effect of over 20% in size. To be noted: rPXR luciferase reporter cells, One-Glo luminescence, 24 h; stronger effect = higher value. In a few lines:
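Luminescent readout (One-Glo luciferase, 30 min room temperature) followed 24 hr compound treatment at 37 C of rPXR cells plated 2,000 per well and preincubated 5hr; qHTS format with compounds delivered in DMSO.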

The target of experiment [17] is Nuclear receptor subfamily 1 group I member 2 (Homo sapiens) (UniProt O75469). Kind of experiment: CYP3A4 induction through human pregnane X receptor (PXR) by small molecules, qHTS assay (AID 1346984). Note: nearly all actives have a fitted effect of over 40% in size. In a few lines: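 Quantitative HTS in DPX-2 cells, i.e. HepG2 transfected with PXR response element and CYP3A4-promoter luciferase. Compounds in DMSO incubated 24hr at 37C; then P450-Glo CYP3A4 substrate, 3uM final, 3hr; One-Glo luminescence.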

Experiment [18] has the same target. The experiment in a line: Human pregnane X receptor (PXR) activation by small molecules, qHTS assay (AID 1346985). Note: nearly all actives have a fitted effect of over 40% in size. In a few lines:
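DPX-2 cells (HepG2 co-transfected with a PXR response element and a CYP3A4-promoter luciferase construct) were seeded at 2,000 per well, rested 5 hr at 37C, then exposed to DMSO-dissolved compounds for 24 hr. Activation was read as luciferase luminescence.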

The target of experiment [19] is Cytochrome P450 2D6 (Homo sapiens) (UniProt P10635). Kind of experiment: Cytochrome P450 Family 2 Subfamily D Member 6 (CYP2D6) small molecule antagonists: luciferase reporter qHTS assay (AID 1671196). Note: nearly all actives have a fitted effect of over 50% in size. Note: potency is the fitted concentration of half-maximal effect. The gist of the method:
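Enzyme and proluciferin substrate were first combined with test chemical for 10 min at room temperature. Adding NADPH regeneration solution started a 1 h reaction, stopped with luciferin detection reagent and read by luminescence 20 min later.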

Experiment [20] deals with Cytochrome P450 2C19 (Homo sapiens) (UniProt P33261). The experiment in a line: Cytochrome P450 Family 2 Subfamily C Member 19 (CYP2C19) small molecule antagonists: luciferase reporter qHTS assay (AID 1671197). Note: nearly all actives have a fitted effect of over 65% in size. Note: potency is the fitted concentration of half-maximal effect. The gist of the method: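 Quantitative high-throughput screen of the Tox21 library using CYP2C19 with proluciferin substrate. Reaction: NADPH regeneration, 37C, 1 h, after 10 min compound preincubation at room temperature. Readout: luminescence.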
Background: A reporter such as luciferase makes a cellular process visible.
% is set by controls: 0 for no effect and ±100 for the full control effect.

Sequence of Cytochrome P450 2D6 (Homo sapiens) (P10635 whole entry, looked up): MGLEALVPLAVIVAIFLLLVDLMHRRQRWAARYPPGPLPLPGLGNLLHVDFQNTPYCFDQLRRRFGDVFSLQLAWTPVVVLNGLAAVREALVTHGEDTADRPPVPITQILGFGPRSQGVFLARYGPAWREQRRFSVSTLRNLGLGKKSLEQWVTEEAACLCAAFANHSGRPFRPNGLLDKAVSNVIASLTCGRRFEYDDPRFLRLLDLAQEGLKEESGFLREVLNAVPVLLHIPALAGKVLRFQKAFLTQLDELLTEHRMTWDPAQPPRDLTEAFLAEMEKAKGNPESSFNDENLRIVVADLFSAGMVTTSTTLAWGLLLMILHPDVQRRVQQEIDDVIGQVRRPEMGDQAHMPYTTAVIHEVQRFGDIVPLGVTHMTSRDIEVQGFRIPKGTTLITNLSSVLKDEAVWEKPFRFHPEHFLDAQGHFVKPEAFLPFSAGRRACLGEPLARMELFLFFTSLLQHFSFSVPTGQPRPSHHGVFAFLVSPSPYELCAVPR
Sequence of Nuclear receptor subfamily 1 group I member 2 (Homo sapiens) (O75469 whole entry, looked up): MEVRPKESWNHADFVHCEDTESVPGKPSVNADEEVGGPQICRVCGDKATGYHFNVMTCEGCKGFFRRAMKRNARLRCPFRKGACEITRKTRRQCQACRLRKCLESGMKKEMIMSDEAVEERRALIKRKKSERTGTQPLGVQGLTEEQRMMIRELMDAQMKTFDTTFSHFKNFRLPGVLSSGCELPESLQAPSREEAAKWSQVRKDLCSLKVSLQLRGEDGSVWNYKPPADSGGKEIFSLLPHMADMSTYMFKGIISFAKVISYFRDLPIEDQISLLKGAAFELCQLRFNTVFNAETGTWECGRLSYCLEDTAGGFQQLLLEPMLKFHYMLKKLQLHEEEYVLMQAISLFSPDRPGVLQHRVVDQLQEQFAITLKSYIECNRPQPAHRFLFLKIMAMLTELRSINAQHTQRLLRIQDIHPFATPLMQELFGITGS
Sequence of Cytochrome P450 2C19 (Homo sapiens) (P33261 whole entry, looked up): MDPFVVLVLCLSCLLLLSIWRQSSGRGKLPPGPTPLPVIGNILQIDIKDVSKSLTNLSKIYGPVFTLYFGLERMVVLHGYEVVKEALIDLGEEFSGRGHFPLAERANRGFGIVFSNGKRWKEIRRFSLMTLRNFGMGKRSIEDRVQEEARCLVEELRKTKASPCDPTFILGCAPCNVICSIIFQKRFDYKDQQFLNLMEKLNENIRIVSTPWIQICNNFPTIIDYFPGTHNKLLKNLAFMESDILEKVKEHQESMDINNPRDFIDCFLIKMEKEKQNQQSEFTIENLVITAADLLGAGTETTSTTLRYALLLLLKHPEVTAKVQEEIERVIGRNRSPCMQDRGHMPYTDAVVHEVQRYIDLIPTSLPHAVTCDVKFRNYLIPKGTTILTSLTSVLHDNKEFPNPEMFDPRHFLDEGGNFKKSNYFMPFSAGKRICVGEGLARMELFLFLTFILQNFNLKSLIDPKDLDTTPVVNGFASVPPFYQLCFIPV
Sequence of Progesterone receptor (Homo sapiens) (P06401 whole entry, looked up): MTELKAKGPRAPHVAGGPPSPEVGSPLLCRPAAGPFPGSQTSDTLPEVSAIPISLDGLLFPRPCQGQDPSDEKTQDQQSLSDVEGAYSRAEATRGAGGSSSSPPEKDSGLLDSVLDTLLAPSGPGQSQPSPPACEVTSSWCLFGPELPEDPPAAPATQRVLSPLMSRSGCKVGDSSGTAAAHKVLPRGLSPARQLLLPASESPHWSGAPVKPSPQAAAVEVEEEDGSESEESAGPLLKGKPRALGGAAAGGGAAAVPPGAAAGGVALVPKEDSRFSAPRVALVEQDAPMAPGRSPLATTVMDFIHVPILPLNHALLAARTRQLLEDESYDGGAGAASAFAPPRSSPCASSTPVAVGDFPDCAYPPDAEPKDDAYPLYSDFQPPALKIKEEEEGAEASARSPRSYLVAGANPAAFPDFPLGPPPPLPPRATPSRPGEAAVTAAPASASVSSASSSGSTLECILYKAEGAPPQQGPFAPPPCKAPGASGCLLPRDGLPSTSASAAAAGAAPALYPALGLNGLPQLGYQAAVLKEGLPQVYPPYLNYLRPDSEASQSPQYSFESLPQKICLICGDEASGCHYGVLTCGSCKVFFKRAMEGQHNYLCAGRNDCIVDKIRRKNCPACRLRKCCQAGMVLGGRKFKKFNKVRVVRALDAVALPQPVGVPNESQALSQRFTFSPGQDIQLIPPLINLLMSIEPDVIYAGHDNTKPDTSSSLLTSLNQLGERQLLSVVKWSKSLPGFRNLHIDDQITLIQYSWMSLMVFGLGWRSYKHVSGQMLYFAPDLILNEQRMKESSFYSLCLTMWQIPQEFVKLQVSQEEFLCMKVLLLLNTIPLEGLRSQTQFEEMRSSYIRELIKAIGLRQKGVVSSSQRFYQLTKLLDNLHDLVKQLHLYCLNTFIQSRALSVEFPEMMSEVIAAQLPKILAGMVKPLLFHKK
Sequence of Thyrotropin-releasing hormone receptor (Homo sapiens) (P34981 whole entry, looked up): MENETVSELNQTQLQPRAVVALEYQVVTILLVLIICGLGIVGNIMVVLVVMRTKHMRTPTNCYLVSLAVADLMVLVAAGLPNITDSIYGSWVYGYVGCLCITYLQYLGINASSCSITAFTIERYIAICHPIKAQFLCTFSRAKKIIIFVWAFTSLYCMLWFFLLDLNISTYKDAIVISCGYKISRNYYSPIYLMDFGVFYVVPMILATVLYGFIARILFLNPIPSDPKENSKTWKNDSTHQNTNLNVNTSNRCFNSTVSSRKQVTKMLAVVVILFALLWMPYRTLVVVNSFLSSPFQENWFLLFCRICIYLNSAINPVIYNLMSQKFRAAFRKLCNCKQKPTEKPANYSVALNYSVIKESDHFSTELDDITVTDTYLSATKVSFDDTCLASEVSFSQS
Sequence of Nuclear receptor subfamily 1 group I member 2 (Rattus norvegicus) (Q9R1A7 whole entry, looked up): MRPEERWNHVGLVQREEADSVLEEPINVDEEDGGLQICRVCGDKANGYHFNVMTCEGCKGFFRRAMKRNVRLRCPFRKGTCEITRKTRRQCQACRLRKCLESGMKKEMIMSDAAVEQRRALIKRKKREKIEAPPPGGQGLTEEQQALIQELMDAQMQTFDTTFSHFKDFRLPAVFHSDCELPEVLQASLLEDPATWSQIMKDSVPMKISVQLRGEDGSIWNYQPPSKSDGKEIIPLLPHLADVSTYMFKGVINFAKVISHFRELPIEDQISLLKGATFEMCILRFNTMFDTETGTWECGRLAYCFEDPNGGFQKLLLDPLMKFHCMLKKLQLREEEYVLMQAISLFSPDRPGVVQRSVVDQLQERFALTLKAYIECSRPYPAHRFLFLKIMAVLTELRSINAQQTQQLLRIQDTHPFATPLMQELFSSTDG

Turning to `CC(=O)Nc1ccc(CC(=O)O)cc1`, the Potency entry in [1], in experiment [2], in experiment [3], in experiment [4], in [5] and in experiment [6] was “inactive” each time. Also, the Potency result in experiment [7], in [8], in [10], in [11], in [12] and in experiment [13] was “inactive” in each case. Further, the Potency entry in experiment [14], in experiment [15], in experiment [17], in experiment [19] and in [20] was “inactive” in each case. The compound was called inactive in experiment [9] and in experiment [18]. In addition, the max activation in experiment [16] is -3.84% (inactive).
As to `Cc1cccc(C)c1[N+](=O)[O-]`, the Potency entry in experiment [1], in experiment [2], in experiment [3], in [4], in experiment [5] and in experiment [6] was “inactive” throughout. The Potency entry in experiment [7], in experiment [8], in experiment [11], in experiment [12], in experiment [13] and in experiment [14] was “inactive” each time. Moreover, the Potency entry in experiment [15], in experiment [19] and in [20] was “inactive” each time. Moreover, the outcome in [9] was inactive.
`C=C(CC(=O)O)C(=O)O`: the Potency entry in experiment [1], in experiment [2], in experiment [3], in [4], in [5] and in experiment [6] was “inactive” throughout. Moreover, the Potency result in experiment [7], in experiment [8], in [11], in experiment [12], in experiment [13] and in experiment [14] was “inactive” throughout. Besides, the compound was classed as inactive in [9].
For `C=C(C)CC(C)(C)C`, the Potency entry in experiment [1], in [2], in [3], in experiment [4], in experiment [5] and in experiment [6] was “inactive” each time. Besides, the Potency result in experiment [7], in [8], in [10], in experiment [11], in [12] and in experiment [13] was “inactive” in each case. Also, the Potency entry in experiment [14], in experiment [15], in [19] and in experiment [20] was “inactive” throughout. In addition, the outcome in [9] was inactive.
Consider `O=C(O)C1=NN(c2ccc(S(=O)(=O)O)cc2)C(=O)C1`, for which the Potency entry in experiment [1], in [2], in experiment [3], in [4], in [5] and in [6] was “inactive” throughout. Moreover, the Potency result in experiment [7], in [8], in [11], in experiment [12], in experiment [13] and in experiment [14] was “inactive” throughout. For the same compound, the Potency entry in [15] and in experiment [19] was “inactive” in each case. In addition, the outcome in [9] was inactive. Moreover, the Potency in [20] was 35.6 µM (active).
Take `C=CC(=O)NCOCCCC`: the Potency entry in experiment [1], in experiment [2], in experiment [3], in experiment [4], in experiment [5] and in experiment [6] was “inactive” each time. Also, the Potency result in experiment [7], in experiment [8], in experiment [11], in experiment [12], in [13] and in experiment [14] was “inactive” in each case. For the same compound, the Potency result in experiment [15] is “inactive”. Besides, the compound was classed as inactive in [9]. Also, the Potency in [19] was 16.4 µM (active) and inactive; in experiment [20] it was 46.2 µM (active).
Take `CC/C=C(\C(=O)N[C@@H]1C(=O)N2C(C(=O)OCOC(=O)C(C)(C)C)=C(COC(N)=O)CS[C@H]12)c1csc(N)n1`: the Potency entry in experiment [1], in [2], in [3], in experiment [4], in experiment [5] and in experiment [6] was “inactive” each time. The Potency entry in experiment [7], in experiment [8], in experiment [10], in experiment [11], in [12] and in experiment [13] was “inactive” throughout. Besides, the Potency entry in experiment [14], in experiment [15] and in experiment [19] was “inactive” in each case. The compound was classed as inactive in experiment [9]. For the same compound, the Potency in [20] is 19.5 µM (active).
As to `Cc1ccc([N+](=O)[O-])cc1N`, the Potency result in experiment [1], in experiment [2], in [3], in experiment [4], in experiment [5] and in experiment [6] was “inactive” each time. Further, the Potency result in experiment [7], in experiment [8], in [10], in [11], in experiment [12] and in experiment [13] was “inactive” each time. Moreover, the Potency entry in [14] and in experiment [15] was “inactive” throughout. In [9], the outcome was inactive. Also, the Potency was 35.5 µM (active) and 39.9 µM (active) in experiment [19]; 35.5 µM (active) and 44.8 µM (active) in experiment [20].
